# Bioassay records (PubChem BioAssay)
# The list is not random: actives were taken first. Their share in the collection is about 3.4%.
# Wnt act = Wnt/beta-catenin pathway activators, primary screen, cell-based, plate reader, single point. activation, % at 9.35 µM. Wnt/beta-catenin reporter cell assay, activator. 300,000 tested, 1.2% active. AID 743398, 2014; in the data active = activation above about 30%, passing the limit was not always enough; inconclusive = no clear call, values can overlap the other calls;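 note: 0% = neutral control wells and 100% = positive control wells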
# MITF act = activators of MITF-driven TRPM1 promoter reporter, primary screen, cell-based, SK-MEL-5, luciferase, single point | SK-MEL-5 TRPM1-promoter luciferase, 24 h; % of positive control, neutral wells = 0 | AID 588334, 2011 | activation, % at 12.5 µM | 300,000 tested, 0.75% active;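 active = mean activation of at least 80% with every replicate also reaching 80%; inconclusive = mean reaches 80% but some replicate falls short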;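 note: 0% = neutral control wells and 100% = parthenolide positive control wells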
# miR-122 sensor = miR-122 Renilla sensor signal increase in Huh7, primary screen, miR-122 inhibitor project, cell-based, single point, plate reader | Huh7 miR-122 Renilla luciferase sensor, 48 h; neutral wells = 0, positive control = 100 | activation (reporter increase), % at 12.5 µM | 340,000 tested, 0.3% active | AID 602342, 2012;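 active = mean replicate activation score at least 90 and every replicate individually at or above 90; inconclusive = only one of the two criteria met; inactive = neither criterion met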;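 note: higher luciferase means less miR-122 activity so hits act as miR-122 inhibitors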
# esBAF inh = Bmi1 luciferase reporter increase in mESCs, primary screen, esBAF inhibitor project, mouse ES cells, Bmi1 luciferase knock-in, single point; 24 h; 100% = twice the neutral-well signal; reporter increase, % at 12.5 µM; 350,000 tested, 2% active; in the data active = activation above about 40%; inconclusive = no clear call, values can overlap the other calls;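 note: 0% = median of the plate's neutral control wells and 100% = double that signal; a rise in the Bmi1 reporter signal indicates esBAF inhibition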
# Env fusion inh = inhibitors of HIV-1 Env-driven cell-cell fusion, primary screen, HeLa-JRFL effector, CEM21 target cells, luciferase | inhibition, % at 12.3 µM | 360,000 tested, 1.1% active;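 active = mean replicate inhibition score of at least 50 and every replicate individually at or above 50; inconclusive = only one of the two criteria met; inactive = mean below 50 and not all replicates reaching 50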;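 note: 0% = plate neutral controls and 100% = maraviroc near 300 nM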
# esBAF Ring1 qPCR = Ring1 mRNA increase in mouse ESCs, confirmation, esBAF inhibitor project, cell-based, mouse ESC, RT-qPCR, cherry-pick. shares compounds with esBAF inh. mouse ESC E14, Ring1 mRNA RT-qPCR fold change. fold change at 33 µM. 550 tested, under 10 active. AID 743176, 2013;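 active = Ring1 gene expression raised more than 2-fold over untreated cells in both replicates at either tested dose; inconclusive = only one replicate above 2-fold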;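 note: Ring1 transcript normalised to actin housekeeping signal by TaqMan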
# Fgf4 repress = Fgf4 mRNA decrease in mouse ESCs, confirmation, esBAF inhibitor project, cell-based, mouse ESC, RT-qPCR, cherry-pick; shares compounds with esBAF inh; mouse ESC E14, Fgf4 mRNA qPCR fold change; stronger effect = lower value; Fgf4 expression fold change at 33 µM; 550 tested, 4% active;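 active = Fgf4 expression under 0.8 fold of control in both repeat measurements at one or both tested doses; inconclusive = under 0.8 fold in just a single repeat measurement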;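 note: Fgf4 transcript normalised to actin in duplex TaqMan qPCR; cells exposed to compound for 24 h before lysis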
# Bmi1 derepress = esBAF inhibition via Bmi1 de-repression, confirmation, cell-based, RT-qPCR, mouse ESC, single point, cherry-pick | shares compounds with esBAF inh | mouse ESE14 ES cells, Bmi1 mRNA qPCR fold; stronger effect = higher value | fold change at 33 µM | 550 tested, under 10 active | AID 743180, 2013;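 active = Bmi1 expression fold change above 6 at either tested concentration, seen in replicate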
# A549 cytotox = A549 cell cytotoxicity, cytotoxicity control, plate reader, single point, cherry-pick | shares compounds with esBAF inh | cell viability change % (negative = cytotoxic), % at 25 µM, hits read low | 550 tested, under 10 active; call rule not given here
# HepG2 tox SP = HepG2 cell cytotoxicity, cytotoxicity control, plate reader, single point, cherry-pick. shares compounds with esBAF inh. stronger effect = lower value. activity change, negative = inhibition, % at 25 µM. 550 tested, 4% active; in the data active = activity change below about -50%
# HEK293 cytotox SP = HEK293 cell cytotoxicity, cytotoxicity control, plate reader, single point, cherry-pick; AID 743190, 2013; activity change, negative = inhibition, % at 25 µM, hits read low; shares compounds with esBAF inh; 550 tested, 3% active; in the data active = activity change below about -38%, passing the limit was not always enough
# * hit, by the source's call; ? = inconclusive; · = no result shown; [ ] = remark or other dose.
SMILES,Wnt act,MITF act,miR-122 sensor,esBAF inh,Env fusion inh,esBAF Ring1 qPCR,Fgf4 repress,Bmi1 derepress,A549 cytotox,HepG2 tox SP,HEK293 cytotox SP
CN(C)S(=O)(=O)c1ccc2c(c1)/C(=C/c1cc3c([nH]1)CCCC3)C(=O)N2,35*,69,8,59*,-32,2.2*,1.1,7.7*,-17,22,-6
CCN(CC)C(=O)Oc1ccc2c(=O)c(-c3ccc(OC)cc3)coc2c1,20,?,-8,61*,·,1.1,0.83,1.6,-6,2,-6
CCC(=O)Nc1ccc2c(c1)OC[C@@H](C)N(C(=O)CC1CC1)C[C@@H](C)[C@H](OC)CN(C)C2=O,·,·,-2[16.7 µM],-5,·,·,·,·,·,·,·
c1ccc(-c2ccc3[nH]ccc3c2)cc1,17,93*,1,59*,-64,1,0.99,2.1,2,-17,8
COc1cc(CNc2ccc(N3CCN(C(C)=O)CC3)cc2)ccc1OCc1ccc(F)cc1,16,-31,2,58*,18,2.2*,1.3,2.3,-5,-23,-29
Cc1ccc(NCSc2ccc(Cl)cc2)cc1,16,50,-14,72*,-4,0.96,1.1,1.5,-16,42,-2
COc1ccccc1N/C=C/c1onc(C)c1[N+](=O)[O-],-2,-4,·,·,-47,·,·,·,·,·,·
CN(C)C(=O)c1cccc(-c2ccc3c(c2)[C@@H]2[C@@H](CCN2C(=O)C2CCOCC2)[C@H](CO)N3)c1,·,·,-6[16.7 µM],-5,·,·,·,·,·,·,·
COc1ccc(NC(=O)Nc2ccc3c(c2)C(=O)N([C@@H](C)CO)C[C@@H](C)[C@H](CN(C)C(=O)C2CCCCC2)OCCCC[C@@H](C)O3)cc1,·,·,-19[16.7 µM],6,1[16.7 µM],·,·,·,·,·,·
CCOc1ccc(OCC)c(NC(=O)CSc2nc3cccnc3n2C)c1,0,-11,-9,·,23,·,·,·,·,·,·
COc1ccccc1C(=O)Oc1ccccc1C(=O)Nc1ccccc1,27,21,5,69*,-127,1.2,0.95,1.4,-14,-23,-16
O=P(c1ccccc1)(c1ccccc1)C(O)c1ccccn1 (stereo unspecified),-2,·,-6,·,6,·,·,·,·,·,·
COc1ccc(-c2cc(C(=O)N3CCN(c4ccccc4O)CC3)c3ccccc3n2)cc1,7,·,-8,64*,-36,0.96,0.92,1.3,-11,-44,-27
Cc1[nH]nc(Nc2ccc(Br)cc2)c1[N+](=O)[O-],4,·,·,·,-27,·,·,·,·,·,·
CC(C)CN1C(=O)c2ccc(NC(=O)c3cccs3)cc2C1=O,·,?,7,63*,-18,1.3,0.97,2.1,6,-4,-14
C[C@@H]1CN([C@H](C)CO)C(=O)c2cc(C#CCN(C)C)cnc2O[C@@H]1CN(C)C(=O)Nc1cccc(F)c1,·,·,-2[16.7 µM],0,6[16.7 µM],·,·,·,·,·,·
COc1ccc2c(c1OC)C(=O)OC2Nc1nc(-c2cc3cc(Br)ccc3oc2=O)cs1 (stereo unspecified),51*,144*,6,65*,-139,0.99,1,1.5,-17,-35,-18
CC(C)CC#Cc1cnc2c(c1)C(=O)N([C@@H](C)CO)C[C@@H](C)[C@@H](CN(C)C(=O)c1ccc(F)cc1)O2,·,·,-2[16.7 µM],-1,21[16.7 µM],·,·,·,·,·,·
C[C@@H]1CCCCO[C@H](CN(C)C(=O)Nc2ccc(C(F)(F)F)cc2)[C@H](C)CN([C@H](C)CO)C(=O)c2cc(NS(=O)(=O)c3cccs3)ccc2O1,·,·,-9[16.7 µM],0,15[16.7 µM],·,·,·,·,·,·
CN(C)C(=O)c1ccc(-c2ccc3n(c2=O)C[C@@H]2[C@@H](CO)[C@H](C(=O)NCCc4ccccc4)N[C@H]32)cc1,·,·,·,1,-9[16.7 µM],·,·,·,·,·,·
CCN(CC)C(=O)C1=C(C)N(CCC2=CCCCC2)C(=O)C(CC(=O)NC2CCCC2)C1 (stereo unspecified),-5,·,-6,2,2,·,·,·,·,·,·
O=C(Nc1ccc(F)cc1)Nc1ccc2c(c1)[C@H]1C[C@H](CC(=O)N3CCOCC3)O[C@H](CO)[C@H]1O2,·,·,1[16.7 µM],-1,-17[16.7 µM],·,·,·,·,·,·
C[C@H](CO)N1C[C@H](C)[C@H](CN(C)S(=O)(=O)c2ccc(Cl)cc2)OCc2cn(nn2)CCCC1=O,·,·,6[16.7 µM],5,-7[16.7 µM],·,·,·,·,·,·
O=C(NNC(=S)Nc1ccc(Br)cc1)c1ccccc1,9,23,10,34,-48,·,·,·,·,·,·
COc1ccc(S(=O)(=O)Nc2ccc3c(c2)C(=O)N([C@H](C)CO)C[C@H](C)[C@H](CN(C)Cc2ccncc2)OCCCC[C@@H](C)O3)cc1,·,·,16[16.7 µM],3,-5[16.7 µM],·,·,·,·,·,·
COc1ccc(CNC(=O)Nc2cccc(C)c2)cc1,35*,75,1,67*,-28,1.2,1.1,1.4,0,2,3
CCC1CCCCN1C(=O)c1ccc2nc(Cc3ccc(OC)cc3)oc2c1 (stereo unspecified),-1,?,0,67*,-47,1,1.2,0.91,7,-11,12
O=C(C[C@@H]1CC[C@@H]2[C@H](COC[C@@H](O)CN2CCC(F)(F)F)O1)NCC1CCCCC1,·,·,-4[16.7 µM],5,11[16.7 µM],·,·,·,·,·,·
Cc1nn(Cc2c(F)c(F)c(F)c(F)c2F)c(C)c1NC(=O)c1ccc(COc2cc(Cl)ccc2Cl)cc1,15,26,-6,47*,-103,1.1,1.1,1.4,-13,-5,-14
